# Measured values taken from PubChem BioAssay (EPA / NIEHS).
# Activity calls are given as the source filed them. Rule for the calls: active = hit-call score of the fitted dose curve at least 0.9, where 1 is the maximum; inactive = score below 0.9.
# Key:
# Settings in all cases: mRNA level, 48 h; actives raise or lower the signal
# [1] = read-out: Ezrin (EZR), EZR (gene 7430); experiment: LTEA_HepaRG_EZR: Life Technologies and Expression Analysis (LTEA) Assay for Ezrin (EZR) using HepaRG (AID 2283491)
# Summary of the method: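 HepaRG, 48 h chemical exposure, 8-pt half-log series from 100 uM, 0.5% DMSO vehicle, duplicates. Read-out: EZR mRNA by TaqMan qRT-PCR (Fluidigm array), housekeeping-normalized; bidirectional curve fit vs DMSO baseline.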
# [2] = read-out: Cytochrome P450 3A7 (Homo sapiens) (UniProt P24462); experiment: LTEA_HepaRG_CYP3A7: Life Technologies and Expression Analysis (LTEA) Assay for CYP3A7 using HepaRG (AID 2283492)
# Summary of the method: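 CYP3A7 transcript levels were read by TaqMan qRT-PCR on Fluidigm arrays after 48 h chemical exposure of human HepaRG cells, with housekeeping-gene normalisation. Eight half-log concentrations up to 100 uM in 0.5% DMSO were tested in duplicate.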
# CYP3A5 (gene 1577) = experiment: LTEA_HepaRG_CYP3A5: Life Technologies and Expression Analysis (LTEA) Assay for CYP3A5 using HepaRG (AID 2283493)
# Summary of the method: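 HepaRG cells, plated 48 h then in serum-free induction medium, dosed in duplicate for 48 h with eight half-log concentrations up to 100 uM in 0.5% DMSO. Gene mRNA by Fluidigm TaqMan qRT-PCR, normalized to ACTB, GAPDH, POLR2A.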
# [3] = read-out: Fatty Acid-Binding Protein 1 (FABP1), FABP1 (gene 2168); experiment: LTEA_HepaRG_FABP1: Life Technologies and Expression Analysis (LTEA) Assay for Fatty Acid-Binding Protein 1 (FABP1) using HepaRG (AID 2283494)
# Summary of the method: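 HepaRG, 48 h post-plating switched to serum-free induction medium, then dosed 48 h (duplicate, 8 pts, ≤100 uM, 0.5% DMSO). RNA → Fluidigm TaqMan qRT-PCR, FABP1 normed to ACTB/GAPDH/POLR2A. Bidirectional curve fit vs DMSO.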
# [4] = read-out: Cytochrome P450 4A22 (Homo sapiens) (UniProt Q5TCH4); experiment: LTEA_HepaRG_CYP4A22: Life Technologies and Expression Analysis (LTEA) Assay for Cytochrome P450 4A22 (CYP4A22) using HepaRG (AID 2283495)
# Summary of the method: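 HepaRG, 48 h post-plating -> serum-free induction medium; dosed 48 h, duplicate, 8 conc. (100 uM top, half-log), 0.5% DMSO. Readout: CYP4A22 mRNA by qRT-PCR, ACTB/GAPDH/POLR2A normalization; gain/loss fit relative to DMSO.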
# [5] = read-out: Cytochrome P450 7A1 (Homo sapiens) (UniProt P22680); experiment: LTEA_HepaRG_CYP7A1: Life Technologies and Expression Analysis (LTEA) Assay for Cytochrome P450 7A1 (CYP7A1) using HepaRG (AID 2283496)
# Summary of the method: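 HepaRG cells plated 48 h, then switched to serum-free induction medium and exposed in duplicate for 48 h to 8-point half-log series from 100 uM in 0.5% DMSO. CYP7A1 mRNA by qRT-PCR (TaqMan), normalized to ACTB/GAPDH/POLR2A; bidirectional fit versus DMSO.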
# [6] = read-out: Glutathione S-Transferase (GSTA2), GSTA2 (gene 2939); experiment: LTEA_HepaRG_GSTA2: Life Technologies and Expression Analysis (LTEA) Assay for Glutathione S-Transferase (GSTA2) using HepaRG (AID 2283497)
# Summary of the method: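 HepaRG, 48 h dosing, 8-pt half-log CRC from 100 uM, 0.5% DMSO vehicle, n=2; RNA → Fluidigm TaqMan qRT-PCR; GSTA2 vs ACTB/GAPDH/POLR2A; gain/loss fit vs DMSO.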
# [7] = read-out: Glutamate-cysteine ligase catalytic (GCLC), GCLC (gene 2729); experiment: LTEA_HepaRG_GCLC: Life Technologies and Expression Analysis (LTEA) Assay for Glutamate-cysteine ligase catalytic (GCLC) using HepaRG (AID 2283498)
# Summary of the method: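 Read-out is GCLC transcript level by Fluidigm-based TaqMan qRT-PCR, normalized to three housekeeping genes and fitted in both directions relative to 0.5% DMSO. Human HepaRG cells received chemicals for 48 h, up to 100 uM.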
# [8] = read-out: growth arrest and DNA damage 45 (GADD45G), GADD45G (gene 10912); experiment: LTEA_HepaRG_GADD45G: Life Technologies and Expression Analysis (LTEA) Assay for growth arrest and DNA damage 45 (GADD45G) using HepaRG (AID 2283499)
# Summary of the method: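 HepaRG, 48 h exposure, top 100 uM, half-log 8-point series, 0.5% DMSO vehicle, duplicates. Readout: GADD45G transcript by qRT-PCR (Fluidigm array), housekeeping-normalised (ACTB/GAPDH/POLR2A). Bidirectional curve fit vs DMSO baseline.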
# [9] = read-out: Glutathione S-transferase M3 (GSTM3), GSTM3 (gene 2947); experiment: LTEA_HepaRG_GSTM3: Life Technologies and Expression Analysis (LTEA) Assay for Glutathione S-transferase M3 (GSTM3) using HepaRG (AID 2283501)
# Summary of the method: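 qRT-PCR read-out of GSTM3 transcript, normalized to three housekeeping genes, from human HepaRG cells after 48 h chemical exposure. Eight-point half-log series, top 100 uM, 0.5% DMSO vehicle; gain or loss fitted relative to DMSO baseline.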
# [10] = read-out: Heat shock 70 kDa protein 1 (HSPA1A), gene 3303; experiment: LTEA_HepaRG_HSPA1A: Life Technologies and Expression Analysis (LTEA) Assay for Heat shock 70 kDa protein 1 (HSPA1A) using HepaRG (AID 2283502)
# Summary of the method: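 Human HepaRG cells in serum-free induction medium were exposed in duplicate for 48 h to 8 half-log concentrations, highest 100 uM, in 0.5% DMSO. HSPA1A mRNA read by TaqMan qRT-PCR, normalized to ACTB, GAPDH, POLR2A, fitted bidirectionally against DMSO.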
# [11] = read-out: Hypoxia-inducible factor 1-alpha (Homo sapiens) (UniProt Q16665); experiment: LTEA_HepaRG_HIF1A: Life Technologies and Expression Analysis (LTEA) Assay for Hypoxia-inducible factor 1 (HIF1A) Trancription factor using HepaRG (AID 2283503)
# Summary of the method: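 Differentiated HepaRG cells in serum-free induction medium exposed 48 h, in duplicate, to 8-point half-log series from 100 uM in 0.5% DMSO. HIF1A mRNA measured by TaqMan qRT-PCR, normalized to ACTB/GAPDH/POLR2A, fitted bidirectionally versus DMSO.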
# [12] = read-out: 3-Hydroxy-3-Methylglutaryl-CoA Synthase 2 (HMGCS2), HMGCS2 (gene 3158); experiment: LTEA_HepaRG_HMGCS2: Life Technologies and Expression Analysis (LTEA) Assay for 3-Hydroxy-3-Methylglutaryl-CoA Synthase 2 (HMGCS2) using HepaRG (AID 2283504)
# Summary of the method: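 qRT-PCR read-out of HMGCS2 transcript, normalised to three housekeeping genes, in HepaRG cells after 48 h chemical exposure. Eight-point curves from 100 uM, half-log dilutions, 0.5% DMSO vehicle; gain or loss fitted relative to DMSO baseline.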
# HGF (gene 3082) = experiment: LTEA_HepaRG_HGF: Life Technologies and Expression Analysis (LTEA) Assay for Hepatocyte Growth Facto (HGF) using HepaRG (AID 2283505)
# Summary of the method: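 HepaRG, 48 h dosing, 8-pt half-log series from 100 uM in 0.5% DMSO, duplicates. Readout: TaqMan qRT-PCR of HGF mRNA, housekeeping-normalized; bidirectional curve fit vs DMSO baseline.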
# [13] = read-out: Insulin Like Growth Factor 1 (IGF1), IGF1 (gene 3479); experiment: LTEA_HepaRG_IGF1: Life Technologies and Expression Analysis (LTEA) Assay for Insulin Like Growth Factor 1 (IGF1) using HepaRG (AID 2283506)
# Summary of the method: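 Differentiated HepaRG cells in serum-free induction medium, exposed 48 h in duplicate to 8 half-log concentrations up to 100 uM in 0.5% DMSO. IGF1 mRNA by Fluidigm qRT-PCR, normalised to ACTB, GAPDH and POLR2A.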
# [14] = read-out: Intercellular Adhesion Molecule 1 (ICAM1), ICAM1 (gene 3383); experiment: LTEA_HepaRG_ICAM1: Life Technologies and Expression Analysis (LTEA) Assay for Intercellular Adhesion Molecule 1 (ICAM1) using HepaRG (AID 2283507)
# Summary of the method: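 HepaRG, 48 h exposure, 8-pt half-log series from 100 uM, 0.5% DMSO vehicle, duplicates. Readout: TaqMan qRT-PCR mRNA, housekeeping-normalized (ACTB/GAPDH/POLR2A). Bidirectional curve fit vs DMSO baseline.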
# [15] = read-out: Insulin-like growth factor-binding protein 1 (IGFBP1), IGFBP1 (gene 3484); experiment: LTEA_HepaRG_IGFBP1: Life Technologies and Expression Analysis (LTEA) Assay for Insulin-like growth factor-binding protein 1 (IGFBP1) using HepaRG (AID 2283508)
# Summary of the method: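 qRT-PCR mRNA read-out (TaqMan, Fluidigm array), normalised to three housekeeping genes; HepaRG cells, 48 h exposure, 8-pt half-log series from 100 uM, 0.5% DMSO vehicle; bidirectional curve fit vs DMSO baseline.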
# [16] = read-out: Interleukin 6 (IL6), IL6 (gene 3569); experiment: LTEA_HepaRG_IL6: Life Technologies and Expression Analysis (LTEA) Assay for Interleukin 6 (IL6) using HepaRG (AID 2283509)
# Summary of the method: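 HepaRG, ~100,000 cells/well, 48 h pre-culture; serum-free induction medium; cmpd 8-pt half-log from 100 uM, 0.5% DMSO, duplicate, 48 h. Lysis in RLT, TaqMan qRT-PCR; gain or loss vs DMSO.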
# [17] = read-out: Interleukin 6 Receptor (IL6R), IL6R (gene 3570); experiment: LTEA_HepaRG_IL6R: Life Technologies and Expression Analysis (LTEA) Assay for Interleukin 6 Receptor (IL6R) using HepaRG (AID 2283510);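 for AC50: differentiated human HepaRG liver cells in serum-free induction medium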
# Summary of the method: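 Differentiated HepaRG cells, plated 48 h, then exposed in duplicate for 48 h in serum-free induction medium to 8 half-log concentrations (top 100 uM, 0.5% DMSO). IL6R mRNA measured by TaqMan qRT-PCR, normalized to ACTB/GAPDH/POLR2A; bidirectional fit vs DMSO.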
# [18] = read-out: Glutamate-cysteine ligase regulatory (GCLM), GCLM (gene 2730); experiment: LTEA_HepaRG_GCLM: Life Technologies and Expression Analysis (LTEA) Assay for Glutamate-cysteine ligase regulatory (GCLM) using HepaRG (AID 2283500)
# Summary of the method: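 Differentiated HepaRG cells exposed 48 h in serum-free induction medium to eight half-log concentrations up to 100 uM (0.5% DMSO). GCLM mRNA by TaqMan qRT-PCR, normalized to ACTB, GAPDH and POLR2A; bidirectional fit versus DMSO.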
# Sequence of Cytochrome P450 3A7 (Homo sapiens) (P24462 whole entry, looked up): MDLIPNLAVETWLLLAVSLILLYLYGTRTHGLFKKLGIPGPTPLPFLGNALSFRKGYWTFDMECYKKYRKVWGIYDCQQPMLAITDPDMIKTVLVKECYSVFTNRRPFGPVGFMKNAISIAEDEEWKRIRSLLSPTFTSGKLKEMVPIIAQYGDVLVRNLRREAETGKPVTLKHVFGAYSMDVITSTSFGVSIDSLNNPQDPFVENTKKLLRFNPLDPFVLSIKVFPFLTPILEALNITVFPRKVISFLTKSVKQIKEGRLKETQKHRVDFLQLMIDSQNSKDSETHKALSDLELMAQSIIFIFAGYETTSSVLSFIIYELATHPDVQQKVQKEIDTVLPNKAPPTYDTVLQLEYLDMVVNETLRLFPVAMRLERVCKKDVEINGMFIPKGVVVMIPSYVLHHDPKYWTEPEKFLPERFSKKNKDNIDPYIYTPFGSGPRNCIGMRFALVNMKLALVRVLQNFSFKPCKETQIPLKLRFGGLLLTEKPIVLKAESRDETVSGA
# Sequence of Hypoxia-inducible factor 1-alpha (Homo sapiens) (Q16665 whole entry, looked up): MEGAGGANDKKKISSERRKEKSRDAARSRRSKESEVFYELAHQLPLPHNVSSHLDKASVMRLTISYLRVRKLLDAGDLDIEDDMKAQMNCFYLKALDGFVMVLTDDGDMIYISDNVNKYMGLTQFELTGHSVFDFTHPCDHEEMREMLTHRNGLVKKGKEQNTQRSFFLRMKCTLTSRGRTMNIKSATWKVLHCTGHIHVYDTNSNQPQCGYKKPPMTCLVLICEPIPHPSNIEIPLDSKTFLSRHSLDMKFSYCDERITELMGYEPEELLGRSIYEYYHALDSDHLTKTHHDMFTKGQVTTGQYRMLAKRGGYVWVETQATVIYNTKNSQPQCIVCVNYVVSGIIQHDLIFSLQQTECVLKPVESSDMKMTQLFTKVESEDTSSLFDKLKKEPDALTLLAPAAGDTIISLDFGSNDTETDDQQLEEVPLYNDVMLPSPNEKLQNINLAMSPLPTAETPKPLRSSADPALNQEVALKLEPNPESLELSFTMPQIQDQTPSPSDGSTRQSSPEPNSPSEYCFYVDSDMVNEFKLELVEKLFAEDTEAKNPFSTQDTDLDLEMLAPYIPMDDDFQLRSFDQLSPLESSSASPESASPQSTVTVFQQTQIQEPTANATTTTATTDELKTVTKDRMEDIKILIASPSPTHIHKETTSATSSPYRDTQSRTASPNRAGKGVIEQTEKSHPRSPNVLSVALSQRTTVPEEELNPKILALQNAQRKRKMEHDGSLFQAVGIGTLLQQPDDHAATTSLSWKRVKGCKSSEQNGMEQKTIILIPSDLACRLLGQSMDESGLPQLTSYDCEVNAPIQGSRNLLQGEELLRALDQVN
smiles,measurement,setting,value
CC[C@H](NC(=O)c1cc(F)ccc1NS(=O)(=O)c1cccc2cccnc12)c1ccccc1,outcome,[1],inactive
same,outcome,[2],inactive
same,outcome,CYP3A5 (gene 1577),inactive
same,AC50,[3],32.3 µM (active)
same,AC50,[4],22.8 µM (active)
same,AC50,[5],33.8 µM (active)
same,AC50,[6],80 µM (active)
same,AC50,[7],47.8 µM (active)
same,outcome,[8],inactive
same,outcome,[9],inactive
same,AC50,[10],12.2 µM (active)
same,outcome,[11],inactive
same,AC50,[12],37.6 µM (active)
same,outcome,HGF (gene 3082),inactive
same,AC50,[13],12.4 µM (active)
same,outcome,[14],inactive
same,outcome,[15],inactive
same,outcome,[16],inactive
same,AC50,[17],38.6 µM (active)
OCCO,outcome,[1],inactive
same,outcome,[2],inactive
same,outcome,CYP3A5 (gene 1577),inactive
same,outcome,[3],inactive
same,outcome,[6],inactive
same,outcome,[7],inactive
same,outcome,[8],inactive
same,outcome,[18],inactive
same,outcome,[9],inactive
same,outcome,[10],inactive
same,outcome,[11],inactive
same,outcome,[12],inactive
same,outcome,HGF (gene 3082),inactive
same,outcome,[13],inactive
same,outcome,[14],inactive
same,outcome,[15],inactive
same,outcome,[16],inactive
same,outcome,[17],inactive
Cc1ncc(CO)c(CO)c1O,outcome,[1],inactive
same,outcome,[2],inactive
same,outcome,CYP3A5 (gene 1577),inactive
same,outcome,[3],inactive
same,outcome,[4],inactive
same,outcome,[5],inactive
same,outcome,[6],inactive
same,outcome,[7],inactive
same,outcome,[8],inactive
same,outcome,[9],inactive
same,outcome,[10],inactive
same,outcome,[12],inactive
same,outcome,HGF (gene 3082),inactive
same,outcome,[13],inactive
same,outcome,[14],inactive
same,outcome,[15],inactive
same,outcome,[16],inactive
